Measured values taken from PubChem BioAssay (NCATS).
Several values for one entry are separate records, joined by “and”; a condition that tells them apart may be missing. Equal values may be shown once. Records with an inconclusive call do not appear. Activity calls are given as the source filed them. The call rests on the fitted dose curve; in most records, active means well fitted inhibition curve with a large enough effect; inconclusive means small, poorly fitted or top-dose-only effect; inactive means flat fitted curve, though single readings scatter. Numbered stars: 1 amine (or outer) side, 2 acyl side, 3 side chain; on linkers, the order of the positions; unused ones are H or OH. Bridge positions count the residues as written; N and C are the ends. Square brackets hold non-standard residues; d marks the D form. Peptide text beside a SMILES is read from it. I, II: the chains in the order shown. Actinocin(9to1) = Cc1c2oc3c(C)ccc(C(=O)[*:1])c3nc-2c(C(=O)[*:2])c(N)c1=O; NMeV = CN[C@H](C(=O)O)C(C)C; Sar = CNCC(=O)O

Tests used:
PC15 = assay: qHTS profiling for inhibitors of Plasmodium falciparum proliferation (AID 504749); conditions: P. falciparum in erythrocytes, SYBR Green DNA, 72 h; series mostly up to 28.7 µM
Method in brief: (§1)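 SYBR Green fluorescence (ex 485 nm, em 535 nm) reports parasite DNA after 72 h compound exposure of infected red cells at 0.3% parasitemia, 2.5% hematocrit; signal normalized to 0.29 uM artemisinin and vehicle wells.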

PC26 = assay: as above; conditions: P. falciparum in erythrocytes, SYBR Green DNA, 72 h; series mostly up to 28.7 µM
Method in brief: as §1

PC49 = assay: as above; conditions: P. falciparum in erythrocytes, SYBR Green DNA, 72 h; series mostly up to 28.7 µM
Method in brief: as §1

SC27B = assay: as above; conditions: P. falciparum in erythrocytes, SYBR Green DNA, 72 h; series mostly up to 28.7 µM
Method in brief: as §1

TAB109 = assay: as above; conditions: P. falciparum in erythrocytes, SYBR Green DNA, 72 h; series mostly up to 28.7 µM
Method in brief: as §1

TAB113 = assay: as above; conditions: P. falciparum in erythrocytes, SYBR Green DNA, 72 h; series mostly up to 28.7 µM
Method in brief: as §1

TAB165 = assay: as above; conditions: P. falciparum in erythrocytes, SYBR Green DNA, 72 h; series mostly up to 28.7 µM
Method in brief: as §1

W2 = assay: as above; conditions: P. falciparum in erythrocytes, SYBR Green DNA, 72 h; series mostly up to 28.7 µM
Method in brief: as §1

CRL-7250 = normal cell line; assay: Cytotoxic Profiling of Annotated Libraries Using Quantitative High-Throughput Screening (AID 1296008); conditions: Five cell lines viability, CellTiter-Glo ATP luminescence, 48-72 h; max response: active compounds read low; on max response: on the % scale 0 is the no-effect control and ±100 the full control effect
Method in brief: (§2)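 Cells exposed to compounds for 48 or 72 hr at 37 degrees Celsius. Viability read as ATP-coupled luminescence with CellTiter-Glo after 10 min at room temperature.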

HEK293 = assay: as above; conditions: Five cell lines viability, CellTiter-Glo ATP luminescence, 48-72 h; max response: active compounds read low
Method in brief: as §2

HaCat [1] = assay: as above; conditions: Five cell lines viability, CellTiter-Glo ATP luminescence, 48-72 h; max response: active compounds read low
Method in brief: as §2

KB-3-1 = assay: as above; conditions: Five cell lines viability, CellTiter-Glo ATP luminescence, 48-72 h; max response: active compounds read low
Method in brief: as §2

NIH3T3 [2] = assay: as above; conditions: Five cell lines viability, CellTiter-Glo ATP luminescence, 48-72 h; max response: active compounds read low
Method in brief: as §2

MCC-13 = assay: qHTS assay to identify novel small-molecules to repurpose for Merkel cell carcinoma treatment (AID 1296009); conditions: MCC and control cell lines, CellTiter-Glo viability, 72 h; series mostly up to 46 µM
Method in brief: (§3)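 CellTiter-Glo luminescence after 72 hr compound exposure at 37 degree celsius gave cell viability. Libraries NPC and MIPE were run as 8- and 11-point dose responses; RLUs normalized to DMSO (negative) and no-cell (cytotoxicity) controls.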

MCC-26 = assay: as above; conditions: MCC and control cell lines, CellTiter-Glo viability, 72 h; series mostly up to 46 µM
Method in brief: as §3

MKL-1 = assay: as above; conditions: MCC and control cell lines, CellTiter-Glo viability, 72 h; series mostly up to 46 µM
Method in brief: as §3

MKL-2 = assay: as above; conditions: MCC and control cell lines, CellTiter-Glo viability, 72 h; series mostly up to 46 µM
Method in brief: as §3

HACAT [3] = assay: as above; conditions: MCC and control cell lines, CellTiter-Glo viability, 72 h; at 44.8 µM (top of the series) unless noted
Method in brief: as §3

HEK293T = assay: as above; conditions: MCC and control cell lines, CellTiter-Glo viability, 72 h; at 44.8 µM (top of the series) unless noted
Method in brief: as §3

NIH3T3 [4] = assay: as above; conditions: MCC and control cell lines, CellTiter-Glo viability, 72 h; at 44.8 µM (top of the series) unless noted
Method in brief: as §3
Further: nearly all actives have a fitted effect of over 60% in size.
Potency means the concentration at half of the fitted maximal effect.

Cc1cc(=O)n(-c2ccccc2)n1C
inactive: Potency (PC15) | Potency (PC26) | Potency (PC49) | Potency (SC27B) | Potency (TAB109) | Potency (TAB113) | Potency (TAB165) | Potency (W2) | max response (CRL-7250) 2.86% | max response (HEK293) -47.4% | max response (HaCat [1]) -15.6% | max response (KB-3-1) 3.76% | max response (NIH3T3 [2]) -41.4% | Potency (MCC-13) | Potency (MCC-26) | Potency (MKL-1) | Potency (MKL-2)

CCOC(=O)c1cccc(N)c1
active: Potency (PC26) 16900 nM
inactive: Potency (PC15) | Potency (PC49) | Potency (SC27B) | Potency (TAB109) | Potency (TAB113) | Potency (TAB165) | max response (CRL-7250) -5.88% | max response (HEK293) -0.911% | max response (HaCat [1]) -20.5% | max response (KB-3-1) -6.64% | max response (NIH3T3 [2]) -6.41% | Potency (MCC-13) | Potency (MKL-1) | Potency (MKL-2)

COC(=O)C1=C(C)NC(C)=C(C(=O)O[C@@H]2CCCN(Cc3ccccc3)C2)[C@@H]1c1cccc([N+](=O)[O-])c1
active: Potency (CRL-7250) 15 µM | Potency (HEK293) 11.9 µM and 8.2 µM
inactive: max response (HaCat [1]) -9.72% | max response (KB-3-1) 7.74% | max response (NIH3T3 [2]) -11.8% and -29.4% | Potency (MCC-13) | Potency (MCC-26) | Potency (MKL-1)

NC(CS)C(=O)O (stereo not drawn)
active: Potency (TAB109) 10000 nM | Potency (TAB113) 10000 nM | Potency (W2) 4260 nM
inactive: outcome (CRL-7250) | max response (HEK293) -10% | outcome (HaCat [1]) | max response (KB-3-1) -0.484% | max response (NIH3T3 [2]) -3.73% | outcome (HACAT [3]) | Potency (MCC-13) | Potency (MCC-26) | Potency (MKL-1) | Potency (MKL-2)

CCCCCCCCCCCCCCCCCC(=O)OCC(O)CO (stereo not drawn)
inactive: Potency (PC15) | Potency (PC26) | Potency (PC49) | Potency (SC27B) | Potency (TAB109) | Potency (TAB113) | Potency (TAB165) | Potency (W2) | outcome (CRL-7250) | max response (HEK293) -6.82% | max response (HaCat [1]) 4.32% | max response (KB-3-1) -3.37% | max response (NIH3T3 [2]) 1.82% | Potency (MCC-13) | Potency (MCC-26) | Potency (MKL-1) | Potency (MKL-2)

Cc1c2oc3c(C)ccc(C(=O)N[C@@H]4C(=O)N[C@H](C(C)C)C(=O)N5CCC[C@H]5C(=O)N(C)CC(=O)N(C)[C@@H](C(C)C)C(=O)O[C@@H]4C)c3nc-2c(C(=O)N[C@@H]2C(=O)N[C@H](C(C)C)C(=O)N3CCC[C@H]3C(=O)N(C)CC(=O)N(C)[C@@H](C(C)C)C(=O)O[C@@H]2C)c(N)c1=O (I: T[dV]P[Sar][NMeV] / II: T[dV]P[Sar][NMeV]; ester I:1-I:C, II:1-II:C; linker I:N-II:N via Actinocin(9to1))
active: Potency (PC15) 11.2 nM | Potency (PC26) 5.4 nM | Potency (SC27B) 6.3 nM | Potency (TAB109) 4 nM | Potency (TAB113) 6.3 nM | Potency (TAB165) 4.5 nM | Potency (W2) 5.4 nM | Potency (CRL-7250) 0.0042 µM | Potency (HEK293) 2.1 nM | Potency (HaCat [1]) 18.8 nM | Potency (KB-3-1) 20.6 nM | Potency (MCC-13) 33.5 nM | Potency (MCC-26) 21.1 nM | Potency (MKL-2) 3.8 nM

CC(C)n1nc(-c2cc3cc(O)ccc3[nH]2)c2c(N)ncnc21
active: Potency (CRL-7250) 376 nM and 461 nM | Potency (HEK293) 1.33 µM and 1.46 µM | Potency (HaCat [1]) 23100 nM | Potency (KB-3-1) 1300 nM | Potency (NIH3T3 [2]) 2.37 µM and 1.16 µM | Potency (MCC-13) 16800 nM | Potency (MCC-26) 11900 nM | Potency (MKL-1) 10600 nM | Potency (MKL-2) 8410 nM

CCCC(=O)O[C@]1(C(=O)CO)CC[C@H]2[C@@H]3CCC4=CC(=O)CC[C@]4(C)[C@H]3[C@@H](O)C[C@@]21C
inactive: max response (CRL-7250) -24.4% | outcome (HEK293) | max response (HaCat [1]) -4.75% | max response (KB-3-1) 1.39% | max response (NIH3T3 [2]) -4.28% | outcome (HEK293T) | Potency (MCC-13) | Potency (MCC-26) | Potency (MKL-1) | Potency (MKL-2)

CC(C)(C(=O)c1cccnc1)c1cccnc1
inactive: Potency (PC15) | Potency (PC26) | Potency (SC27B) | Potency (TAB109) | Potency (TAB113) | Potency (TAB165) | Potency (W2) | max response (CRL-7250) -2.01% | outcome (HEK293) | max response (HaCat [1]) 3.03% | max response (KB-3-1) 11% | outcome (NIH3T3 [2]) | outcome (HEK293T) | Potency (MCC-13) | Potency (MCC-26) | Potency (MKL-1) | Potency (MKL-2) | outcome (NIH3T3 [4])

C[C@]12C=CC(=O)C=C1[C@@H](F)C[C@@H]1[C@@H]2[C@@H](O)C[C@@]2(C)[C@H]1CC[C@]2(O)C(=O)CO
inactive: max response (CRL-7250) 1.95% | max response (HEK293) -9.41% | max response (HaCat [1]) -4.4% | max response (NIH3T3 [2]) -3.51% | Potency (MCC-13) | Potency (MCC-26) | Potency (MKL-1) | Potency (MKL-2)

CC(=O)O[C@]1(C(C)=O)CC[C@H]2[C@@H]3C[C@H](C)C4=CC(=O)CC[C@]4(C)[C@H]3CC[C@@]21C
inactive: outcome (CRL-7250) | max response (HaCat [1]) -32.7% and 2.19% | max response (NIH3T3 [2]) -18.3% | outcome (NIH3T3 [2]) | Potency (MCC-13) | Potency (MCC-26) | Potency (MKL-1) | Potency (MKL-2) | outcome (NIH3T3 [4])
active: Potency (HEK293) 15000 nM

CC1(C)O[C@@H]2C[C@H]3[C@@H]4C[C@H](F)C5=CC(=O)CC[C@]5(C)[C@H]4[C@@H](O)C[C@]3(C)[C@]2(C(=O)CO)O1
inactive: max response (CRL-7250) 2.33% | outcome (HEK293) | max response (HaCat [1]) -7.7% | max response (KB-3-1) 28% | max response (NIH3T3 [2]) 0.0351% | outcome (HEK293T) | Potency (MCC-13) | Potency (MKL-1) | Potency (MKL-2)

CNC(=O)CN(CCN(CCN(CC(=O)[O-])CC(=O)NC)CC(=O)[O-])CC(=O)[O-].O.[Gd+3]
inactive: outcome (CRL-7250) | outcome (HEK293) | max response (HaCat [1]) -1.56% | max response (KB-3-1) -5.37% and -4.64% | max response (NIH3T3 [2]) -1.76% | outcome (HEK293T) | Potency (MCC-13) | Potency (MCC-26) | Potency (MKL-1) | Potency (MKL-2)
